Screens as filed in PubChem BioAssay.
Rab9 prom act – Rab9 promoter activation | Huh7 Rab9 promoter-luciferase reporter, luminescence, 24 h | Potency, µM (top dose mostly 9.22 µM), hits mostly activators | 2.8% of 320,000 active | AID 485297; also: nearly all actives have a fitted effect of over 60% in size
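Cell-based reporter: Huh7 stable for Rab9 promoter-driven luciferase, plated in reduced-serum medium with 10% FBS at 1500 cells/well, compound-treated 24 h at 37 °C, luminescence read after 10 min reagent.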
SMN2 splice up – SMN2 splice variant enhancement. HEK293 SMN2-luciferase splicing reporter, luminescence, 30-36 h. Potency, µM (titrated, usually from 46.1 µM), hits mostly activators. 2.8% of 210,000 active; also: nearly all actives have a fitted effect of over 55% in size
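qHTS luciferase splicing reporter: luminescence rises when SMN2 exon 7 is included in transfected HEK293 cells. Compound exposure lasted 30-36 h at 37C, with 4.5 mM final sodium butyrate as control, followed by a ONE-Glo read.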
NPC1 promoter act – activators of NPC1 promoter. Potency, µM (highest dose often 9.22 µM), hits mostly activators. 2.4% of 320,000 active. Huh7 NPC1 promoter luciferase reporter, 24 h; also: nearly all actives have a fitted effect of over 60% in size
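In 1536-well qHTS, Huh7 cells harboring an NPC1 promoter–luciferase construct received compound for 24 h; activation was quantified by luminescence following luciferase reagent addition.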
ELG1 genotox – genotoxicity induction in ELG1-luciferase HEK293T cells; 1.3% of 330,000 active; Potency, µM (doses to about 46 µM), actives largely listed as activators; HEK293T ELG1-luciferase reporter, luminescence, 16 h; AID 504466; also: nearly all actives have a fitted effect of over 60% in size
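HEK293T cells expressing luciferase-tagged ELG1 were treated with compound or DMSO for 16 hr at 37°C. Luciferase activity was then read after 30 min with ONE-Glo at room temperature; rising signal flags genetic stress.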
FLuc modulator – firefly luciferase modulation, counter-screen for miR-21 project. P08659. purified FLuc, Km substrates, luminescence inhibition. Potency, µM (series often up to 57.5 µM), usual class: inhibitors. 6.9% of 360,000 active; also: nearly all actives have a fitted effect of over 55% in size
Target sequence (P08659 whole entry, looked up): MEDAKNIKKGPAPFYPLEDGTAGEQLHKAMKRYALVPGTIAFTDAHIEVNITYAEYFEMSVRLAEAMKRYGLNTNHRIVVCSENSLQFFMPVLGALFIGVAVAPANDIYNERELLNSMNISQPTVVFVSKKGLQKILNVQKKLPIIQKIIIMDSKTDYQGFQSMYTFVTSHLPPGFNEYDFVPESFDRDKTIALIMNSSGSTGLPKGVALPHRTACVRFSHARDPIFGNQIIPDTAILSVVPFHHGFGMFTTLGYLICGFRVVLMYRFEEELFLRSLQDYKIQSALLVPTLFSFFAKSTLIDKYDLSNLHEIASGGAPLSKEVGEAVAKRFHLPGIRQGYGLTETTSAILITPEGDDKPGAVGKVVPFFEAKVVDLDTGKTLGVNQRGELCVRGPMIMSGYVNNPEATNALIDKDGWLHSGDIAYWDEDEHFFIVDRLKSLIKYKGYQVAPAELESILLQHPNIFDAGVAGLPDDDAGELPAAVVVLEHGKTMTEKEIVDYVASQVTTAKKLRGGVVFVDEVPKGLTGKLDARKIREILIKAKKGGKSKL
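Purified P. pyralis luciferase, 10 nM final, with Km-level 10 uM D-luciferin and 10 uM ATP in 50 mM Tris acetate pH 7.5, 10 mM Mg acetate, 0.01% Tween-20, 0.05% BSA; 6-point qHTS titration about 60 µM downward; luminescence read.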
Hits are given with their value; . = inactive; ? = inconclusive; / = no result given; [ ] = dose if it differs, or a comment. Only some compounds are listed: those with a hit (about 7.5% of all), similar ones and a draw of the others. Calls follow the shape of the dose curve; as a rule, active = well fitted curve in the direction sought with a large enough effect; inconclusive = small, poorly fitted or top-dose-only effect, or another doubt; inactive = no such curve, though single readings can be large; an effect the other way counts as inactive or inconclusive.

SMILES	Rab9 prom act	SMN2 splice up	NPC1 promoter act	ELG1 genotox	FLuc modulator
Cn1c(Cl)c(C(=O)Nc2ccccc2)c2ccccc21	.	.	?	.	15.1µM
CCCCN1CCc2nc(N3CCN(c4ncccn4)CC3)ncc2C1	/	/	/	/	.
O=C1CSC(c2ccccn2)N1c1ccc(Br)cc1 (configuration not stated)	.	.	.	.	.
Nc1ncnc2c1nc(-c1ccccc1)n2[C@H]1O[C@@H](CO)[C@@H](O)[C@H]1O	/	.[9.22 µM]	/	/	/
NC(=O)c1ccc(-c2ncc(-c3ccccc3)o2)cc1	?	0.501µM	0.282µM	0.184µM	2.13µM
O=C1CCC(=O)N1c1ccc(CSc2nc3ccccc3[nH]2)cc1	.	.	.	?	?
O=C1CCc2cc(S(=O)(=O)NC(Cc3ccccc3)C(=O)N3CCN(c4ccccn4)CC3)ccc2N1 (configuration not stated)	.	.	.	.	.
Cc1[nH]n(-c2ccccc2)c(=O)c1N=Nc1cccc(Cl)c1	.	/	?	.	9.5µM
COc1ccc(-c2csc(/N=C/N(C)C)n2)cc1OC	.	.	.	?	?
COc1cccc(C2c3[nH]c4ccccc4c3C[C@H]3C(=O)N(CCCCCO)CC(=O)N23)c1 (some centres not stated)	.	/	.	.	.
O=C(/C=C/c1ccc(Br)cc1)NC(=S)N1CCOCC1	.	/	.	.	13.5µM
Cc1ccc(S(=O)(=O)NCc2ccccc2)cc1C(=O)N(C)CC(=O)Nc1c(Cl)cccc1Cl	.	/	.	.	.
COc1ccc(NC(=O)n2ncc3cc(Cl)ccc32)cc1OC	3.55µM	/	?	?	?
COc1ccc(NC(=O)Cc2ccsc2)cc1S(=O)(=O)N1CCOCC1	.	/	.	.	.
COCC(C)n1c(C)cc(C(=O)Cn2nc(C(=O)O)c3ccccc3c2=O)c1C (configuration not stated)	.	.	.	?	7.6µM
O=C(CNC(=O)c1cccs1)Nc1ccc2c(c1)OCCO2	1.12µM	/	1.26µM	1.64µM	6.01µM
O=C(CCC1CCCC1)Nc1ccc(Br)cn1	2.2µM	?	?	.	.[2.3 µM]
COc1cccc(/C=N/NC(=O)c2cccs2)c1	2.8µM	/	?	21µM	5.4µM
COc1cc(SC)ccc1C(=O)NCCc1ccccc1	3.55µM	10µM	3.55µM	?	6.01µM
C=CCNC(=O)c1ccc(Cl)cc1Cl	.	.	.	.	.
CS(=O)(=O)Nc1ccc(C2=NN(S(C)(=O)=O)C(c3ccc4c(c3)OCO4)C2)cc1 (configuration not stated)	2.5µM	11µM	3.2µM	?	9.5µM
COc1ccc2nc(NC(=O)CSC3=NCCS3)sc2c1	?	.	?	.	17µM
O=C(CSc1nc2ccccc2[nH]1)NCCN1CCCCC1	.	.	.	.	.
Cc1ccccc1NC(=O)COc1ccc2c(c1)OC(C)(C)CC2=O	?	/	?	.	24µM
CCOC(=O)CSc1nc2cc(C)cc(C)c2cc1C#N	?	.	?	.	.
SMILES	Rab9 prom act	SMN2 splice up	NPC1 promoter act	ELG1 genotox	FLuc modulator
Cc1cc(Sc2ccc(Cl)cc2)nc2ccccc12	/	.	/	/	?
O=C(Cc1ccccc1)Nc1nc2ccccc2s1	.	?	.	.	27µM
Cc1ccc(OCc2ccc(Br)cc2)c([N+](=O)[O-])n1	1µM	10µM	2.24µM	7.3µM	5.36µM
COc1ccc(-c2nn(-c3ccccc3)cc2/C=C(\C#N)S(=O)(=O)c2ccccc2)cc1OC	.	.	.	.	.
CCOC(=O)NC(=S)Nc1ccc(OC)cc1	.	.	.	.	.
Cc1nccc(-c2cc(-c3ccc(Cl)cc3Cl)no2)n1	1.1µM	/	1.4µM	?	2.4µM
COc1ccc(-c2cc(C(=O)NN)[nH]n2)cc1	.	.	.	.	?
CCCCNC(=O)C1CC(c2cccc(F)c2)=NO1 (configuration not stated)	?	/	?	?	15.1µM
COc1ccc(S(=O)(=O)c2c(O)c3ccc(C(=O)Nc4cccc(F)c4)cc3[nH]c2=O)cc1	.	/	.	.[9.26 µM]	?
O=C(N/N=C/c1ccccn1)c1c[nH]c2ccccc12	2.82µM	/	2µM	?	8.49µM
CCCCOc1ccc(CSCCN=C(N)N)cc1	.	/	.	15µM	21µM
COc1ccc(-c2csc(N3CCOCC3)n2)cc1OC	?	?	?	18.4µM	12µM
CCOC(=O)N1CCN(c2ccc(S(=O)(=O)N3CCOCC3)cn2)CC1	/	/	/	.	/
CCCC[C@@H](C=O)NC(=O)[C@H](CC(C)C)NC(=O)OCc1ccccc1	/	.	/	/	/
Cc1oc(=O)c(NC(=O)c2cccc(Cl)c2)cc1C(=O)c1ccccc1	?	.	.	?	?
Cc1cc2nc(-c3cccc(NC(=O)c4cccc5ccccc45)c3)oc2cc1C	/	.	/	/	2.13µM
O=C(Nc1cc(NC(=O)c2ccccc2Cl)ccc1Cl)c1ccccc1	/	.	/	/	12µM
O=C1Nc2ccccc2/C1=C/C(=O)c1cccs1	.	?	.	.	15µM
CC(=O)Nc1ccc(-c2cc(-c3ccccc3)nc(-c3ccccc3)n2)cc1	.	.[1.84 µM]	.	.	.
COc1ccc(Cc2nc(C(=O)Nc3ccccc3)cs2)cc1	.	.	?	.	19µM
O=C(Nc1ccc2c(c1)OCCO2)c1cccc2nc3ccccc3nc12	.	.	.	.	?
